Test results published in PubChem BioAssay AID1345085 (National Center for Advancing Translational Sciences (NCATS), 2018).
Records with an inconclusive call do not appear. Calls of active or inactive are those of the source. Calls come from the whole dose curve; as a rule, active = well fitted cell-killing curve with a large enough effect; inconclusive = small, poorly fitted or top-dose-only effect, or effect the other way; inactive = no such curve, though single readings can be large or run the other way.
% is set by controls: 0 for no effect and ±100 for the full control effect; potency is the fitted concentration of half-maximal effect.
Note: nearly all actives have a fitted effect of over 55% in size.

Each compound was assayed on Hek293T (assay: Confirmatory qHTS for gynecologic anti-cancer compounds from libraries of approved drugs and bioactive compounds). Conditions: gynecologic cancer cell panel viability, ATPlite luminescence, 48 h; series mostly up to 57.6 µM; activity change, negative = viability loss: at the top concentration.
Method in brief: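 Seeding 1,000 cells per well preceded overnight (16 h) attachment, after which 48 h drug treatment across 57.5 uM–0.977 nM (11 points) was applied. Remaining cellular ATP, detected by ATPlite luminescence, defined IC50.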
In the case of C[C@@]1(C(=O)Nc2ccc(F)nc2)CCCN1c1nc(Nc2cc(C3CC3)[nH]n2)c2cccn2n1, the “activity change, negative = viability loss” value is reported as 10.3% (inactive).
For Cc1ccc(C(=O)Nc2cccc(C(F)(F)F)c2)cc1-c1ccc2nc(NCCN3CCOCC3)ncc2c1, the Potency was 19.3 µM (active).
With NCCOc1cc(C(=O)Nc2cc(OCCN)c3ccccc3n2)nc(C(=O)Nc2cc(OCCN)c3ccccc3n2)c1 the “activity change, negative = viability loss” value was 3.25% (inactive).
For COC(C(=O)N1Cc2[nH]nc(NC(=O)c3ccc(N4CCN(C)CC4)cc3)c2C1)c1ccccc1 (stereo unspecified), the “activity change, negative = viability loss” value was 3.38% (inactive).
O=c1[nH]c(=O)n([C@H]2C[C@H](O)[C@@H](CO)O2)cc1F was tested, and the Potency was 1.37 µM (active).
For CN1CCCC(n2nc(Cc3ccc(Cl)cc3)c3ccccc3c2=O)CC1 (stereo unspecified), the Potency was 17.2 µM (active).
With Nc1ccc(-c2ccc3ncc4ccc(=O)n(-c5cccc(C(F)(F)F)c5)c4c3c2)cn1 the Potency was 0.0544 µM (active).
CC(C)(C(=O)NCC(F)(F)C(F)(F)F)C(=O)NC1C(=O)Nc2ccccc2-c2ccccc21 (stereo unspecified) was tested, and the “activity change, negative = viability loss” value was -13.8% (inactive).
In the case of CCc1c2c(nc3ccc(O)cc13)-c1cc3c(c(=O)n1C2)COC(=O)[C@]3(O)CC, the Potency is reported as 0.611 µM (active).
With Cc1cc(Nc2nc(N[C@@H](C)c3ncc(F)cn3)ncc2Cl)n[nH]1 the “activity change, negative = viability loss” value was 17.7% (inactive).
With Cc1ccc(C(=O)Nc2ccc(CN3CCN(C)CC3)c(C(F)(F)F)c2)cc1C#Cc1cnc2[nH]ncc2c1 the Potency was 21.7 µM (active).
With Nc1ccccc1NC(=O)c1ccc(CNC(=O)OCc2cccnc2)cc1 the “activity change, negative = viability loss” value was -21.3% (inactive).
With Cc1nc(N)nc(N)c1-c1ccc(Cl)c(Cl)c1 the Potency was 1.22 µM (active).
In the case of CC(C)(C)C(=O)OCOP(=O)(COCCn1cnc2c(N)ncnc21)OCOC(=O)C(C)(C)C, the Potency is reported as 3.43 µM (active).
For COc1cc(Nc2ncc(F)c(Nc3ccc4c(n3)N(COP(=O)(O)O)C(=O)C(C)(C)O4)n2)cc(OC)c1OC, the “activity change, negative = viability loss” value was -15.2% (inactive).
With COc1cc2nccc(Oc3ccc(NC(=O)Nc4cc(C)on4)c(Cl)c3)c2cc1OC the “activity change, negative = viability loss” value was -9.87% (inactive).
With COc1cc2c(Oc3ccc(-c4cnc(Nc5ccc(F)cc5)n(C)c4=O)cc3F)ccnc2cc1OCCCN1CCOCC1 the Potency was 15.3 µM (active).
In the case of CN(C)C1CCN(C(=O)c2ccc(NC(=O)Nc3nc(N4CCOCC4)nc(N4CCOCC4)n3)cc2)CC1, the Potency is reported as 0.485 µM (active).
COc1cccc2c1C(=O)c1c(O)c3c(c(O)c1C2=O)C[C@@](O)(C(=O)CO)C[C@@H]3O[C@H]1C[C@H](N)[C@H](O[C@@H]2CCCCO2)[C@H](C)O1 was tested, and the Potency was 10.9 µM (active).
With CC(C)Oc1ccc(C(=O)NC(CNC(=O)CN(C)C)Cc2ccc(-c3cn4cccc(C(C)O)c4n3)cc2)cc1Cl (stereo unspecified) the “activity change, negative = viability loss” value was -16.2% (inactive).
With CC1=C(CO)C(=O)O[C@@H]([C@@H](C)[C@H]2CC[C@H]3[C@@H]4C[C@H]5O[C@]56[C@@H](O)C=CC(=O)[C@]6(C)[C@H]4CC[C@]23C)C1 the Potency was 2.37 µM (active).
In the case of COc1ccc2c(c1)c(CC(=O)O)c(C)n2C(=O)c1ccc(Cl)cc1, the “activity change, negative = viability loss” value is reported as -25.1% (inactive).
With CCN(CC)CCNC(=O)c1c(C)[nH]c(/C=C2\C(=O)Nc3ccc(F)cc32)c1C the Potency was 31.6 µM (active).
For CCN1CCN(Cc2ccc(-c3cc4c(NC(C)c5ccccc5)ncnc4[nH]3)cc2)CC1 (stereo unspecified), the Potency was 27.3 µM (active).
Cn1cc(-c2[nH]c3cc(NC(=O)[C@H](N)C4CCCCC4)cc4c3c2C=NNC4=O)cn1 was tested, and the Potency was 0.432 µM (active).
In the case of CCN[C@H]1C[C@H](C)S(=O)(=O)c2sc(S(N)(=O)=O)cc21, the “activity change, negative = viability loss” value is reported as 0.966% (inactive).
With CCc1cccc(CC)c1NC(=O)N1Cc2[nH]nc(NC(=O)c3ccc(N4CCN(C)CC4)cc3)c2C1 the “activity change, negative = viability loss” value was -17.5% (inactive).
COc1cc(N2CCC(N3CCN(C)CC3)CC2)ccc1Nc1ncc(Cl)c(Nc2ccccc2S(=O)(=O)C(C)C)n1 was tested, and the Potency was 21.7 µM (active).
For Cc1cc(C2CCCCC2)n(O)c(=O)c1, the Potency was 11.1 µM (active).
With CC(C)n1nc(-c2cc3cc(O)ccc3[nH]2)c2c(N)ncnc21 the Potency was 6.85 µM (active).
With CCS(=O)(=O)N1CCN(c2ccc(Nc3ncc(C(N)=O)c(NC4CC4)n3)cc2)CC1 the Potency was 17.2 µM (active).
With CCCCc1nc2cc(/C=C/C(=O)NO)ccc2n1CCN(CC)CC the Potency was 1.72 µM (active).
With CC(C)C[C@H](NC(=O)[C@@H](NC(=O)c1cccc(-c2ccccc2)n1)[C@@H](C)O)B(O)O the Potency was 0.193 µM (active).
For Cc1ccc(C(=O)N(CCCN)C(c2nc3cc(Cl)ccc3c(=O)n2Cc2ccccc2)C(C)C)cc1 (stereo unspecified), the Potency was 0.0061 µM (active).
COCCOc1nc(-c2ccc(Cl)c(Cl)c2)n(-c2ccc(NC(=O)CCl)cc2)n1 was tested, and the Potency was 12.2 µM (active).
With CC(C)C[C@H](NC(=O)[C@H](CCc1ccccc1)NC(=O)CN1CCOCC1)C(=O)N[C@@H](Cc1ccccc1)C(=O)N[C@@H](CC(C)C)C(=O)[C@@]1(C)CO1 the Potency was 3.43 µM (active).
